From ChEMBL document CHEMBL4808148, “HDAC6 screening dataset using tau-based substrate in an enzymatic assay yields selective inhibitors and activators” (2021) come the findings set out here.

Hit rate of the full screen: of about 5,600 compounds, about 390 (7%) showed an effect of 50% or more. The list comes from a sample in which strong results are over-represented; it also holds similar structures and randomly drawn compounds. Starred links: 1 amine or outer side, 2 acyl side, 3 side chain; linkers in the order of their positions; H or OH if unused. Positions of bridges follow the written chain, without caps; N, C: chain ends. Residues, ends and D or L forms follow the SMILES beside them. X5 = O=C(CCC[*:2])[*:1]

In this assay the target is T1, Protein deacetylase HDAC6 (Homo sapiens) (UniProt Q9UBN7).
T1 sequence (whole entry): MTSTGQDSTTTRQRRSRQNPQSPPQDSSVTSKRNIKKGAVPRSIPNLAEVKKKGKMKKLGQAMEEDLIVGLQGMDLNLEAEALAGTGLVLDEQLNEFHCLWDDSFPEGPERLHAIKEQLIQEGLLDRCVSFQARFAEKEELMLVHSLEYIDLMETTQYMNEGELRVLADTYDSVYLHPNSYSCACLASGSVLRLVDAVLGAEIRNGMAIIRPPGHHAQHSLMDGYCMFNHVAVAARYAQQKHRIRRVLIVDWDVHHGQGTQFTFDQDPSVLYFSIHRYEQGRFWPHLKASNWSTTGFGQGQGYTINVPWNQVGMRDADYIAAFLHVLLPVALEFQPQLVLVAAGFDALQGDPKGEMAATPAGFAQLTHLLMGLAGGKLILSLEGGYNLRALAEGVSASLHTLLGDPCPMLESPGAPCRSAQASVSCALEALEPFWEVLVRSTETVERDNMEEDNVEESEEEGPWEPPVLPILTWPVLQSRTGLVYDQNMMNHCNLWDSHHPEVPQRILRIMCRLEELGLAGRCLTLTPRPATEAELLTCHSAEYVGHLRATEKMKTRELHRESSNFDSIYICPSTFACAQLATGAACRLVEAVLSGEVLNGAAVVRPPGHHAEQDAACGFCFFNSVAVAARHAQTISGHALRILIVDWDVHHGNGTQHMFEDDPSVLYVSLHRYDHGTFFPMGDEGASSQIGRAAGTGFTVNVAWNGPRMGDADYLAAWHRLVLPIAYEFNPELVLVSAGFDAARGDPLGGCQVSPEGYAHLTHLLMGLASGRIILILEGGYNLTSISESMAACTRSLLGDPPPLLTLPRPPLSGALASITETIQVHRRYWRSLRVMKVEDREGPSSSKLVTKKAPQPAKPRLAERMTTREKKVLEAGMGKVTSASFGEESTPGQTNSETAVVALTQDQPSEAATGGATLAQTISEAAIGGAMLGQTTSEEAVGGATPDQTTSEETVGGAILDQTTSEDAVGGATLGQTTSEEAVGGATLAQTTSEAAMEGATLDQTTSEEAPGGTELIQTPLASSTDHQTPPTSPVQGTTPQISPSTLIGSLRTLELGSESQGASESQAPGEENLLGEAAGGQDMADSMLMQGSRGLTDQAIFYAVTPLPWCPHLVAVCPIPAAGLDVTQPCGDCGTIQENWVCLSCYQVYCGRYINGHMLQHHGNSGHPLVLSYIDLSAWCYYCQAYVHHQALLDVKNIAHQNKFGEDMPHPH
The note with it: at 10 µM.
As usually defined, the inhibition is the change of the read-out against control, counted positive when it falls. Consider `Nc1nccc(-c2c(-c3ccc(F)cc3)ncn2C2CCCCC2)n1`, for which the inhibition is 10.1%.
The value for `COc1ccc(Nc2nccc(NCCO)n2)cc1` was 37.2%; that for `Cc1cccc(Nc2cc(Cl)nc(SCC(=O)O)n2)c1C` was 9.22%; that for `CC1CCC(NC(=O)N(CCCl)N=O)CC1` (stereo not given) was 48.2%.
Under `CC(C)c1ccc(-c2cc(=O)c3ccccc3o2)cc1` stands 101%; under `CC(C)[C@@H]1CC[C@@H](C)C[C@H]1O`, 2.89%.
For the compound `O=c1c(-c2ccc(O)cc2)coc2c(C3OC(CO)C(O)C(O)C3O)c(O)ccc12` (stereo not given), the inhibition was 5.48%.
Take `COc1cc(CCc2cc(NC(=O)c3ccc(N4C[C@@H](C)N[C@@H](C)C4)cc3)n[nH]2)cc(OC)c1`: the inhibition amounted to 2.96%.
Under `NS(=O)(=O)c1ccc(S(=O)(=O)Nc2cccc3c(Cl)c[nH]c23)cc1` stands -6.04%; under `CCN1C(=O)NC(c2ccccc2)C1=O` (stereo not given), 22.6%; under `N#Cc1ncccn1`, -1.21%.
For `CC(=O)Nc1ccc(S(=O)(=O)Nc2ccc([N+](=O)[O-])cc2)cc1`, the inhibition came to 17.7%.
Take `CC(=O)Oc1ccccc1C(=O)Oc1cccc(CO[N+](=O)[O-])c1`: the inhibition is 48.1%.
The value for `C=CC1=C(C)c2cc3[nH]c(cc4nc(cc5[nH]c(cc1n2)c(C)c5CCC(=O)O)C(CCC(=O)O)=C4C)c(C)c3C=C` was 21.1%; that for `Cc1cccc(C)c1NC(=O)CC12CCCN1CCC2` was -8.45%.
Take `Cc1ccc(Oc2ccccc2-c2csc(N=C3NCCCN3)n2)c(C)c1`: the inhibition was 38.2%.
Consider `CCOc1ccccc1C(=O)O`, for which the inhibition turned out to be 0.84%.
Regarding `COc1cc(C[C@@H](CO)[C@H](CO)Cc2ccc(O)c(OC)c2)ccc1O`, the inhibition is 21.1%.
`CC[C@H](C)[C@@H]1NC(=O)[C@H](Cc2ccc(OC)cc2)NC(=O)CCCSC[C@@H](C(=O)N2CCC[C@H]2C(=O)N[C@@H](CC(C)C)C(=O)NCC(N)=O)NC(=O)[C@H](CC(N)=O)NC(=O)[C@H](CCC(N)=O)NC1=O` (Y(Me)IQNCPLG-NH2; linker N-5 via X5): the inhibition was 11%.
In the case of `CC1(C)C(=O)N=C2C1=C(O)C(=O)c1ccccc12`, the inhibition stood at 24.8%.
On to `Cc1cc(N2CCCCC2)nc2ccccc12`, for which the inhibition worked out at 12.2%.
`Fc1ccc(Cn2c(NC3CCNCC3)nc3ccccc32)cc1`: the inhibition was 6.44%.
For the compound `Cc1cc(C)c2c(c1)[C@@H](N(Cc1cc(C(F)(F)F)cc(C(F)(F)F)c1)c1nnn(C)n1)CCCN2C[C@H]1CC[C@H](C(=O)O)CC1`, the inhibition was 4.11%.
Under `CC1=NN(c2ccc(C(=O)O)cc2)C(=O)/C1=C\c1ccc(-c2cc(C)c(C)cc2[N+](=O)[O-])o1` stands -7.66%.
With `O=C(O)C(O)Cc1ccc(O)c(O)c1` (stereo not given), the inhibition came to 15.4%.
As to `CNc1cc2[nH]c(=O)n(-c3ccc(NC(=O)NS(=O)(=O)c4ccc(Cl)s4)cc3)c(=O)c2cc1F`, the inhibition was 32.7%.
The value for `O=c1c2ccccc2nc2n1CCc1c-2[nH]c2ccccc12` was 84.3%; that for `O=C(Nc1cc2cc[nH]c2cn1)c1ccccc1` was 105%.
Under `CC(=O)Nc1cccc(Nc2ncnc(N3CCC(OCc4ccc(OC(F)(F)F)cc4)CC3)n2)c1C` stands 22.4%; under `CN(C)c1ccc(C(=C2C=CC(=[N+](C)C)C=C2)c2ccc(N(C)C)cc2)cc1`, 79.1%; under `O=C1Cc2c([nH]c3ccc(Br)cc23)-c2ncccc2N1`, 84.9%.
For `O=C(N/N=C/c1ccccc1O)c1ccccc1O`, the inhibition was 98.6%.
In the case of `COc1cc(C=O)c([N+](=O)[O-])cc1OC`, the inhibition stood at 11.8%.
As for `CN1CCN(CCCN2c3ccccc3Sc3ccc(S(=O)(=O)N(C)C)cc32)CC1`, the inhibition is -2.89%.
With `Cc1c(-c2ccccc2F)[nH]c(N)c1C#N`, the inhibition was 28.6%.
Turning to `COc1cc2ncnc(Nc3ccc(Oc4ccccc4)cc3)c2cc1OC`, the inhibition amounted to 1.72%.
Turning to `O=C(Nc1ccc(OC(F)(F)F)cc1)c1sccc1NCc1ccnc2ccccc12`, the inhibition is 18.5%.
On to `Cn1cc(-c2ccncc2)c(-c2ccc(OCc3ccc4ccccc4n3)cc2)n1`, for which the inhibition was 4.18%.
On to `O=C(N/N=C/c1ccc([N+](=O)[O-])o1)c1ccc(O)cc1`, for which the inhibition was 18.8%.
Consider `O=C(OC(C(F)(F)F)C(F)(F)F)N1CCN(Cc2cccc(Oc3ccccc3)c2)CC1`, for which the inhibition is -8.39%.
For the compound `CC(=O)O[C@H]1CC[C@@]2(C)C(=CC[C@@H]3[C@@H]2CC[C@]2(C)C(c4cccnc4)=CC[C@@H]32)C1`, the inhibition turned out to be 15.8%.
Regarding `CC(C)=CCC[C@](C)(O)[C@H]1CC[C@]2(C)[C@@H]1[C@H](O)C[C@@H]1[C@@]3(C)CC[C@H](O[C@@H]4O[C@H](CO)[C@@H](O)[C@H](O)[C@H]4O[C@@H]4O[C@H](CO)[C@@H](O)[C@H](O)[C@H]4O)C(C)(C)[C@@H]3CC[C@]12C`, the inhibition amounted to 11.5%.
The value for `Nc1cccc2c(=O)[nH][nH]c(=O)c12` was 35.2%; that for `COc1ccc(-c2nc3cc(C4=NNC(=O)CC4C)ccc3[nH]2)cc1` (stereo not given) was 87.1%.
In the case of `Cc1nc(Nc2ncc(C(=O)Nc3c(C)cccc3Cl)s2)cc(N2CCN(CCO)CC2)n1`, the inhibition was 21.2%.
With `CC12CCC(C(=O)N(CCCCN3CCN(c4ccccn4)CC3)C1=O)C2(C)C` (stereo not given), the inhibition stood at 4.93%.
Consider `C[C@H](Nc1cc(-c2cnn(C)c2)cc(Nc2cnccn2)n1)c1ccc(F)cc1`, for which the inhibition was found to be 3.96%.
With `O=C(Nc1cccc(Br)c1)c1cccc(S(=O)(=O)N2CCCCCC2)c1`, the inhibition was 12.5%.
Turning to `CCCCCCCN(CC)CCCC(O)c1ccc(NS(C)(=O)=O)cc1` (stereo not given), the inhibition was determined as 30.4%.
With `CC(=O)N(O)C/C=C/c1cccc(Oc2ccccc2)c1`, the inhibition stood at 9.26%.
With `CC1(C)CC(Oc2ccc(-c3ccc(-c4cn[nH]c4)cc3O)nn2)CC(C)(C)N1`, the inhibition was 8.09%.
On to `O=C(CCCCCCNC(=O)c1cnc(N(c2ccccc2)c2ccccc2)nc1)NO`, for which the inhibition is 101%.
Turning to `CN1c2cc3c(cc2N=C(c2ccc(C(=O)O)cc2)c2ccccc21)C(C)(C)CCC3(C)C`, the inhibition is 27.7%.
Consider `CC(C)(C)NC(=O)[C@@H]1C[C@@H]2CCCC[C@@H]2CN1C[C@@H](O)[C@H](Cc1ccccc1)NC(=O)[C@H](CC(N)=O)NC(=O)c1ccc2ccccc2n1`, for which the inhibition was 2.2%.
With `CCCn1c(=O)[nH]c2nc(-c3ccc(S(=O)(=O)N4CCN(c5ccc(Cl)cc5)CC4)cc3)[nH]c2c1=O`, the inhibition came out at 3.66%.
As to `COc1cc(OC)cc(C(=O)NNC(=O)Nc2cccc3ccccc23)c1`, the inhibition was 9.39%.
The value for `CC(C)c1c(NC(=O)Nc2ccc(Cl)cc2)c(=O)n(-c2ccccc2)n1C` was -4.84%; that for `O[C@@H]1CO[C@H]2[C@@H]1OC[C@@H]2O` was 0.18%; that for `OCCOCCN1CCN(C(c2ccccc2)c2ccc(Cl)cc2)CC1` (stereo not given) was 89.5%.
Consider `COc1cc(C(=O)NCC2(N(C)C)CCCC2)cc(OC)c1OCc1ccccc1`, for which the inhibition was 0.96%.
Under `CCS(=O)(=O)c1ccc2oc(-c3ccc4ccccc4c3)nc2c1` stands 97.2%; under `CC(=O)N[C@@H](CSC/C=C(\C)CC/C=C(\C)CCC=C(C)C)C(=O)O`, 19.5%.
In the case of `N#Cc1c(N)nc(SCc2ncc[nH]2)c(C#N)c1-c1ccc(O)cc1`, the inhibition was 54.7%.
As to `O=C(Oc1ccccc1C(=O)O)c1ccccc1O`, the inhibition amounted to 43.2%.
Under `Ic1cc(-c2ccccc2)ncn1` stands 25.2%.
